Most compounds without a hit are left out; they make up all but 4.1% or so of the library.
UGM FP inh: blocks M. tuberculosis UGM enzyme. purified UGM, fluorescence polarization probe displacement. inhibition, % at 10 µM. 0.06% of 320,000 active. AID 504406; in the data active = inhibition above about 10%, passing the limit was not always enough
Vc quorum ag: induces V. cholerae light production without autoinducers; 0.16% of 350,000 active; activation, % at 18.7 µM; V. cholerae BH1578 lux reporter, luminescence, 6 h; in the data active = activation mostly above about 9.7%, no sharp cut-off
Mtb FBA inh: inhibits M. tuberculosis FBA enzyme. purified M. tuberculosis FBA, fluorescence read-out. inhibition, % at 1 µM. 2.3% of 360,000 active. AID 588726; in the data active = inhibition above about 27%;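 note: 0% = vehicle and 100% = reference inhibitor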
GDH-TPI counter: GDH-TPI coupled enzyme inhibition counter-screen | GDH-TPI coupled enzyme counterscreen, NADH absorbance | inhibition, % at 4.8 µM | 1.2% of 360,000 active; in the data active = inhibition above about 30%;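 note: 0% = DMSO wells and 100% = wells lacking the enzyme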
RecA splice inh: Mtb RecA intein splicing inhibition | cell-free RecA intein splicing, fluorescence | inhibition, % (no concentration beside the values) | 0.75% of 290,000 active | AID 2221; in the data active = inhibition above about 30%;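 note: 0% = vehicle wells and 100% = reference inhibitor control wells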
Target sequence (P9WHJ3 whole entry, looked up, canonical isoform): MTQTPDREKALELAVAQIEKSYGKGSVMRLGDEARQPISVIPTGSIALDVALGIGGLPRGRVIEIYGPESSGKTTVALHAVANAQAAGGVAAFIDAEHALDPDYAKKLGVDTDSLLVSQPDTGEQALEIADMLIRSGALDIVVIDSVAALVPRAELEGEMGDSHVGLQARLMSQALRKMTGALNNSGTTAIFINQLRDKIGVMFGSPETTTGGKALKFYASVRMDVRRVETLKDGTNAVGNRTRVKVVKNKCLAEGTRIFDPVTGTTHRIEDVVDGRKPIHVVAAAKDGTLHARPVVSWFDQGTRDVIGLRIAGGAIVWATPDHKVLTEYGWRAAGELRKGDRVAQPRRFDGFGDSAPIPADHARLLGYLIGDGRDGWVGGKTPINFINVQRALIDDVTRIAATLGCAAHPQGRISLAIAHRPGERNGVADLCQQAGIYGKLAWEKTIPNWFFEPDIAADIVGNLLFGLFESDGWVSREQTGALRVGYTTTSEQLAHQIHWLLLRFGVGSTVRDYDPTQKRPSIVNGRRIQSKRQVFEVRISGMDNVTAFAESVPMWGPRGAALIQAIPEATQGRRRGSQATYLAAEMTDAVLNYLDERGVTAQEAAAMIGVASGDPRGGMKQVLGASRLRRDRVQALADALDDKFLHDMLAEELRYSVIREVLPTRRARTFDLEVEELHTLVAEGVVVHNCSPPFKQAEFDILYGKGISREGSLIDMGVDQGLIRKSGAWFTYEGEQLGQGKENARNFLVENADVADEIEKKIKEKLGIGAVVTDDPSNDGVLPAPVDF
Rv3671c protease: Rv3671c (M. tuberculosis) protease inhibition; AID 2606; inhibition, % at 5.96 µM; 0.048% of 320,000 active; in the data active = inhibition above about 38%;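 note: extracellular domain of Rv3671c used as enzyme; 0% = enzyme with DMSO and 100% = no enzyme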
Starred values were filed as active, the others as inactive; i = inactive; . = no result shown; + = active, no number.

SMILES	UGM FP inh	Vc quorum ag	Mtb FBA inh	GDH-TPI counter	RecA splice inh	Rv3671c protease
O=C1C2C3C=CC(C4CC34)C2C(=O)N1/N=C/c1ccc(-c2ccc(Cl)cc2[N+](=O)[O-])o1 (centres undefined)	-2	i	-1	37*	6	2
COc1ccc(/C=C/C(=O)Nc2ccccc2C(F)(F)F)cc1OC	1	i	10	31*	0	-4
O=C(NCC(=O)N1CCC2(CC1)NCCc1[nH]cnc12)c1ccccc1F	0	i	1	-6	-1	-7
CC(=O)c1ccc(N2CCN(S(=O)(=O)c3c(C(=O)N4CCCCC4)c(C)n(C)c3C)CC2)cc1	-2	-2	3	24	1	6
Cn1cc(C(=O)N/N=C/C(Br)=C/c2ccccc2)ccc1=O	0	0	2	44*	0	-7
CCc1ccc(NC(=O)c2cnc3scc(C)n3c2=O)cc1	3	0	-2	10	-3	0
COc1ccc(CC(=O)N/N=C/C=C/c2ccc3c(c2)OCO3)cc1OC	-3	i	1	35*	-4	-8
COc1ccc(/C=C2\SC(N)=NC2=O)cc1	0	1	1	30	-1	.
CCCCN(C(=O)CCC(=O)Nc1cc(C)on1)C(C(=O)NC1CCCC1)c1cccc(OC)c1 (centres undefined)	3	-1	-2	-4	-5	5
CCOc1cc2[nH]c(=S)n(CCOC)c(=O)c2cc1OCC	-3	0	1	33*	1	3
COc1cc(/C=N/NC(=O)/C(=C\c2ccc3c(c2)OCO3)NC(=O)c2ccccc2)ccc1O	3	i	-4	47*	-1	4
CCN1CCN(c2ncnc3c2sc(=S)n3-c2ccccc2)CC1	-2	0	2	39*	0	-6
COCCNC(=S)N(CCCO)Cc1cc2cc3c(cc2[nH]c1=O)OCO3	.	i	-1	4	.	.
CCc1nc2c(OCCC3CCCCC3)cccn2c1N(C)C(=O)c1ccc(C)cc1	.	-1	-2	4	.	.
CCOC(=O)N1CCN(C(=O)Nc2ccc3nccnc3c2)CC1	-4	-3	5	15	-1	-6
COc1ccc(CCNc2cc(C)nc3c(-c4ccccc4)cnn23)cc1OC	-1	0	9	9	0	6
CCOC1=C2CN(S(=O)(=O)c3ccc(C)cc3)[C@@H](c3cccs3)C[C@H]2[C@H]2C(=O)N(c3ccccc3)C(=O)[C@H]2C1	.	.	1	.	.	.
COc1cccc(-c2nnc(NC(=O)c3ccc(Cl)s3)o2)c1	0	0	3	41*	0	5
O=C(Nc1nccs1)c1ccc(-c2ccc(Cl)cc2)o1	0	0	1	54*	-1	-15
C1CCN(c2nc3nonc3nc2NCC2CCOCC2)CC1	2	i	4	52*	-16	9
Cc1cc(C)c([N+](=O)[O-])cc1-c1ccc(/C=N/c2c(-c3ccco3)nc3ccccn23)o1	4	0	1	33*	5	8
CCC(=O)NC(=S)Nc1ccc(NC(=O)c2cc3ccccc3o2)c(OC)c1	0	i	1	32*	0	-7
CC1=NN(c2ccccc2)C(=O)/C1=C\c1cn(C)c2ccccc12	1	i	-21	2	39*	11
Cc1cccc(NC(=O)c2nc[nH]c2C(=O)NCCCCNC(=O)c2[nH]cnc2C(=O)Nc2cccc(C)c2)c1	-1	i	1	4	.	-7
COc1cc(/C=C2\C(=O)NC(=O)N(CCc3ccc(F)cc3)C2=O)ccc1O	5	0	-1	28	-3	-18
SMILES	UGM FP inh	Vc quorum ag	Mtb FBA inh	GDH-TPI counter	RecA splice inh	Rv3671c protease
COC1C(OC(=O)/C=C/C=C/C=C/C=C/C(=O)O)CCC2(CO2)C1C1(C)OC1CC=C(C)C (centres undefined) (tested in a mixture with another compound)	.	i	-1	64*	.	.
CCc1ccc2[nH]c(=O)c(C3C(C#N)=C(N)Oc4c3ccc3cccnc43)cc2c1 (centres undefined)	0	i	2	25	13	-3
CS(=O)(=O)c1sc2nc(-c3cccs3)cc(-c3ccccc3)c2c1N	1	1	15	31*	-11	-5
CC1(CCc2ccc3c(c2)OCO3)NCCc2c1[nH]c1ccccc21 (centres undefined)	1	i	1	-3	1	7
O=C1C2C3C=CC(CC3)C2C(=O)N1/N=C/c1ccc(O)cc1 (centres undefined)	-2	-2	-2	32*	0	-9
CCOc1ccc(/C=N/OCC(=O)Nc2cc(S(=O)(=O)N3CCOCC3)ccc2OC)cc1	0	i	-2	-4	0	4
O=C(CSc1nc2[nH]c(=O)cc(O)c2s1)Nc1ccc(Br)cc1	0	-1	6	32*	.	-1
COc1ccc(-n2c3nc4ccccc4nc3c3c(=N)oc(C)nc32)cc1	5	0	13	18	72*	-14
N#Cc1c(N)nc2c(c1-c1ccc(F)cc1)CCC2	-1	i	64*	20	-8	2
N#Cc1cccc(NC(=O)COC(=O)c2ccc[n+]([O-])c2)c1	3	i	-1	2	.	-14
CC1(C(=O)NS(=O)(=O)c2ccc(Cl)s2)CCN1C(=O)C1(c2ccc(Cl)cc2)CCC1 (centres undefined)	.	0	2	16	.	.
CCCSc1nc(N)c2c3c(sc2n1)CN(C)CC3	1	-1	41*	27	2	-1
O=C(O)CC(NCc1ccco1)C(=O)Nc1cccc(O)c1 (centres undefined)	-3	0	-3	-7	-1	8
CCOC(=O)Nc1ccc2c(COC(=O)CNS(=O)(=O)c3ccc(NC(C)=O)cc3)cc(=O)oc2c1	3	0	160*	13	1	4
O=C(CNCc1ccccc1)NC1C2CC3CC(C2)CC1C3 (centres undefined)	0	0	0	9	-1	0
COc1ccc(-c2cc(=NCCCCCC(=O)O)c3cc(C)ccc3o2)cc1	.	-1	.	50*	-38	.
Cc1cccc(C)c1N1C(=O)C(Cl)=C(N2CCCC2)C1=O	-2	-2	-5	-4	-6	7
Cc1c2ccncc2cc2c1[nH]c1ccccc12	.	-6	9	8	.	.
COc1cc(Cc2nccc3cc(OC)c(OC)cc23)c(NC(C)=O)cc1OC	2	i	0	-6	1	2
Nc1nc(C(=O)N2CCOCC2)nn1C(=O)c1ccc(Cl)cc1	1	i	0	-1	32*	0
COc1ccc(NC(=S)N2CCC3CC2c2c(Cl)cccc23)c(OC)c1 (centres undefined)	.	1	0	0	.	.
COc1ccc(/C=N\NC(=O)c2c(C)nc3ccc(Br)cn23)cc1	-1	0	0	43*	0	6
CCC1(C)Cc2ccccc2-c2nc(SC)[nH]c(=O)c21 (centres undefined)	0	i	4	5	-3	-6
O=C(NCc1cccnc1)/C(=C\c1ccc(-c2ccc(Cl)c(Cl)c2)o1)S(=O)(=O)c1ccccc1	1	-1	1	31*	24	-107
COc1ccc(-c2nc(C#N)c(NCc3ccccc3Cl)o2)cc1	-1	-2	10	1	2	7

Bioassay records as filed in PubChem BioAssay.
